According to the supplement of paper PMC10849652:
About 7,900 targets were measured; listed, in parts, are those with a hit and a random draw of the rest. About 0.6% of all pairs of compound and target were hits.

How the values were obtained:
Assay in all cases: log2 fold change, soluble protein after heating vs DMSO (PISA); higher = thermal stabilisation; K562 cells, 10 uM, 30 min; active = over 0.2 and 3.5 SD of the protein, either way, in both replicates (recomputed)
[1] = compound: C1=CC=C(C=C1)[C@H](COC2=CC3=C(C=C2)NC(=O)N3)NC(=O)C4=CC=CN(C4=O)CC5=CC(=C(C=C5)F)F
Procedure, shortened: (§1)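 For each measurement, 10 μM compound was applied for 30 min to K562 cells at 2×10^6 cells/mL. Aliquots were heated for 3 min across 48°C-58°C, pooled, and extracted in PBS with 0.5% NP-40 at 4°C; the supernatant after 21,000xg for 90 min was soluble protein. This was quantified by TMTpro 16plex LC-MS/MS with channel sums equalised, and thermal stability was reported relative to control samples from duplicates, on a log2 fold-change scale.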

[2] = compound: CC1=C(SC2=C1C(=N[C@H](C3=NN=C(N32)C)CC(=O)N)C4=CC=C(C=C4)Cl)C
Procedure, shortened: as §1

[3] = compound: CC1=C2C(=CC=C1)N=C(N(C2=O)C3=CC=CC=C3C)CN4C=NC5=C(N=CN=C54)N
Procedure, shortened: as §1

[4] = compound: Cc1sc2c(c1C)C(c1ccc(Cl)cc1)=N[C@@H](CC(=O)OC(C)(C)C)c1nnc(C)n1-2
Procedure, shortened: as §1

[5] = compound: c1ccc([C@@H]2C[C@H]2NC2CCNCC2)cc1
Procedure, shortened: as §1

Measured: log2 fold change

SMAP2 (UniProt Q8WU79)
inactive: [1] -0.041 | [2] 0.013 | [3] 0.086 | [4] 0.001 | [5] 0.011

SRSF2 (UniProt Q01130)
inactive: [1] 0.008 | [2] -0.047 | [3] -0.052 | [4] 0.061 | [5] 0.143

STXBP5 (UniProt Q5T5C0)
inactive: [1] -0.011 | [2] 0.017 | [3] 0.15 | [4] -0.04 | [5] -0.027

SLC4A2 (UniProt P04920)
Chain of UniProt P04920 (P04920 whole entry, looked up): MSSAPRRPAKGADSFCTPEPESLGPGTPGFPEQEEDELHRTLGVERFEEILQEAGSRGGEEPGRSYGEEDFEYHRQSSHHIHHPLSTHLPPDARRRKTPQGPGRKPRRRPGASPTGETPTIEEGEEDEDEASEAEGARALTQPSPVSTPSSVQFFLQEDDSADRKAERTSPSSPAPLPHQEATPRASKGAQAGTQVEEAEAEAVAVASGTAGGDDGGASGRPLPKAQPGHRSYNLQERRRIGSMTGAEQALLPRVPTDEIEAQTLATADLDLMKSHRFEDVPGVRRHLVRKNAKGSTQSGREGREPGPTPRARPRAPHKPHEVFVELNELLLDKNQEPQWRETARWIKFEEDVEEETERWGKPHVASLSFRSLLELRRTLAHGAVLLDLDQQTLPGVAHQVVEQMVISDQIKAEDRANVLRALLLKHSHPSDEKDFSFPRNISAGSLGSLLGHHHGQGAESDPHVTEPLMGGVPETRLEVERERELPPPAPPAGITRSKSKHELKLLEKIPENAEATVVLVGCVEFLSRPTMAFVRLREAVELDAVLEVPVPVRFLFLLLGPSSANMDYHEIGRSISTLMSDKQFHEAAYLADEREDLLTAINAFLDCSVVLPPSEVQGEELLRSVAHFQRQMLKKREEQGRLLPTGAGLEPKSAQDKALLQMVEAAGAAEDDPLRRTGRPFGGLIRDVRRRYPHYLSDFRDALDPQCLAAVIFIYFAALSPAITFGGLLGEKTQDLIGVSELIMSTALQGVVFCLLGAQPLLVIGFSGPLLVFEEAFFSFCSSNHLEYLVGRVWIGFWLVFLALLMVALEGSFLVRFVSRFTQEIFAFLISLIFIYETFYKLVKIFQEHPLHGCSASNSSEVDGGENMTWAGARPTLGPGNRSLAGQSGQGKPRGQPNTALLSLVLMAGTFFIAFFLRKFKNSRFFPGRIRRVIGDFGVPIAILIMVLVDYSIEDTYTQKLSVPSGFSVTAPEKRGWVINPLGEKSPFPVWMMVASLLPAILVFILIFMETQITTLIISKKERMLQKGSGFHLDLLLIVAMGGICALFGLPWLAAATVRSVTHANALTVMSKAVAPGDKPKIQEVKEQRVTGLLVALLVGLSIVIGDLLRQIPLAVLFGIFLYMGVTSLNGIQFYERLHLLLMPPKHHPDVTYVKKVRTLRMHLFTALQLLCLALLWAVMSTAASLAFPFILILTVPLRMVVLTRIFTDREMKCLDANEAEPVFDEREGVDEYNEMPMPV
inactive: [1] -0.042 | [2] 0.016 | [3] 0.019 | [4] -0.038 | [5] 0.088

TGFBRAP1 (UniProt Q8WUH2)
inactive: [1] -0.021 | [2] 0.03 | [3] 0.075 | [4] -0.105 | [5] -0.004

TBCD (UniProt Q9BTW9)
inactive: [1] -0.028 | [2] 0.03 | [3] 0.101 | [4] -0.004 | [5] -0.03

SSX2 (UniProt Q16385)
Chain of UniProt Q16385 (Q16385 whole entry, looked up): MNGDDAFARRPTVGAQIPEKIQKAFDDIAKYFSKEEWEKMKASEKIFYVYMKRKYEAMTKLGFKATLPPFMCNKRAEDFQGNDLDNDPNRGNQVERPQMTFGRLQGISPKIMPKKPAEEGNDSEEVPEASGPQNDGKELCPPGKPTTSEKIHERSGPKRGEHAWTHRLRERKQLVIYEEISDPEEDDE
inactive: [1] 0.008 | [2] -0.024 | [3] 0.038 | [4] -0.021 | [5] 0.023

STAT3 (UniProt P40763)
inactive: [1] -0.033 | [2] 0.034 | [3] 0.1 | [4] 0.024 | [5] -0.006

TJP2 isoform 7 (UniProt Q9UDY2)
inactive: [1] -0.03 | [2] 0.084 | [3] 0.081 | [4] 0.04 | [5] -0.044

SLC35B1 isoform 2 (UniProt P78383)
inactive: [1] -0.166 | [2] -0.233 | [3] 0.146 | [4] -0.215 | [5] 0.027

SMPD4 isoform 4 (UniProt Q9NXE4)
inactive: [1] -0.094 | [2] 0.031 | [3] 0.043 | [4] -0.034 | [5] -0.104

SYNE1 (UniProt Q8NF91)
inactive: [1] -0.009 | [2] 0.24 | [3] 0.223 | [4] -0.018 | [5] -0.052

TERF2IP (UniProt Q9NYB0)
inactive: [1] 0.003 | [2] 0.01 | [3] 0.004 | [4] -0.01 | [5] 0.066

TK1 (UniProt K7ERV3)
inactive: [1] 0.038 | [2] 0.091 | [3] 0.083 | [4] 0.029 | [5] 0.015

STARD9 (UniProt Q9P2P6)
inactive: [1] -0.073 | [2] 0.147 | [3] -0.072 | [4] 0.042 | [5] -0.087

SMIM20 isoform 2 (UniProt Q8N5G0)
inactive: [1] 0.019 | [2] -0.034 | [3] 0.081 | [4] -0.125 | [5] -0.1

SMAD9 (UniProt O15198)
inactive: [1] -0.104 | [2] 0.094 | [3] -0.001 | [4] 0.076 | [5] -0.054

TATDN2 (UniProt Q93075)
inactive: [1] -0.044 | [2] -0.067 | [3] -0.037 | [4] 0.069 | [5] 0.071

TANK (UniProt Q92844)
Chain of UniProt Q92844 (Q92844 whole entry, looked up): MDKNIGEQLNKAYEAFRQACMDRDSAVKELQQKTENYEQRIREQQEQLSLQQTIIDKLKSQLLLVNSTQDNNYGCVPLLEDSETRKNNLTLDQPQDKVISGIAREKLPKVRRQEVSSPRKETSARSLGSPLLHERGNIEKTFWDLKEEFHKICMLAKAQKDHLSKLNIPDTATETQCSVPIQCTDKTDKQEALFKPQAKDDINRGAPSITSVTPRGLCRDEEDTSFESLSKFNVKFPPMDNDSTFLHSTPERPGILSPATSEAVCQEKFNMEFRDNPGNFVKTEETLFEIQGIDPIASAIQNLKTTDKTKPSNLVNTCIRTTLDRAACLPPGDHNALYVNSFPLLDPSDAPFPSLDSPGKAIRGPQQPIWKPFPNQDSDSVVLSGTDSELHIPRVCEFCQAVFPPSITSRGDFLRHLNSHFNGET
inactive: [1] -0.001 | [2] -0.093 | [3] -0.019 | [4] 0.02 | [5] 0.026

SLIRP (UniProt Q9GZT3)
inactive: [1] -0.038 | [2] -0.073 | [3] 0.01 | [4] -0.016 | [5] 0.042

TBC1D24 (UniProt Q9ULP9)
inactive: [1] -0.108 | [2] 0.152 | [3] 0.02 | [4] -0.029 | [5] -0.061

SPIRE1 (UniProt Q08AE8)
inactive: [1] 0.079 | [2] 0.002 | [3] 0.196 | [4] -0.01 | [5] 0.075

SPR (UniProt P35270)
inactive: [1] 0.026 | [2] 0.04 | [3] 0.031 | [4] -0.058 | [5] -0.105

SREK1 isoform 2 (UniProt Q8WXA9)
inactive: [1] 0.05 | [2] -0.06 | [3] -0.039 | [4] -0.037 | [5] 0.026

SOX5 (UniProt P35711)
inactive: [1] -0.033 | [2] 0.005 | [3] -0.058 | [4] -0.018 | [5] -0.022

ST3GAL2 (UniProt Q16842)
inactive: [1] 0.083 | [2] 0.006 | [3] 0.011 | [4] 0.005 | [5] 0.007

TCERG1 (UniProt O14776)
Chain of UniProt O14776 (O14776 whole entry, looked up): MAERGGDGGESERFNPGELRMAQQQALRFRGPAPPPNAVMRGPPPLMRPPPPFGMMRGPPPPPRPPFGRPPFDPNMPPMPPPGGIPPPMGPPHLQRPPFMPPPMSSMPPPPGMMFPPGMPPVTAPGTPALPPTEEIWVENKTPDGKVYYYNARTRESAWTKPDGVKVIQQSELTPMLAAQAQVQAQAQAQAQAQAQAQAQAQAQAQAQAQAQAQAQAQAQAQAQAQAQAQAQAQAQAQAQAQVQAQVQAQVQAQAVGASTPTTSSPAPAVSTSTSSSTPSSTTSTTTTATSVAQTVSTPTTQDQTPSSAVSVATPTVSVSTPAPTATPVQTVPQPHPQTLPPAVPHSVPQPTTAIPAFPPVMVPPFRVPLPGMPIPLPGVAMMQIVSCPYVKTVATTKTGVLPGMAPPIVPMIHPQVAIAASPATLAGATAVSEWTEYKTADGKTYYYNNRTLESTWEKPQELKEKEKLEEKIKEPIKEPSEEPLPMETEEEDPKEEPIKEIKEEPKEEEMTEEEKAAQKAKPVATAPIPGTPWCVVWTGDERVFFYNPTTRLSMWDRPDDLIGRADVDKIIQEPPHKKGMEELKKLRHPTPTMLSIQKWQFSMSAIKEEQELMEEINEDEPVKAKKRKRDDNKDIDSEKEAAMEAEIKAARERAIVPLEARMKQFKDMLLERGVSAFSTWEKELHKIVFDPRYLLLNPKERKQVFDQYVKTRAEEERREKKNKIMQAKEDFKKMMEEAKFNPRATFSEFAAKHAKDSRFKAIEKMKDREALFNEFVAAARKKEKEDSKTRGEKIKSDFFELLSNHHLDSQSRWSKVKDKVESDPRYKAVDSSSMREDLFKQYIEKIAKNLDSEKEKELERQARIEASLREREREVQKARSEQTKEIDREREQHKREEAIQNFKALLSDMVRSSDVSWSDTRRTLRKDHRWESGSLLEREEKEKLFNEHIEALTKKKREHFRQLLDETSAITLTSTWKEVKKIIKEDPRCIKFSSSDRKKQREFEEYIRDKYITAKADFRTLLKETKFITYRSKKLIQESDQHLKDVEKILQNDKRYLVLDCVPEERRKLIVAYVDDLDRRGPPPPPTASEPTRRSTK
inactive: [1] -0.1 | [2] 0.106 | [3] 0.182 | [4] -0.065 | [5] -0.033

TBC1D5 isoform 2 (UniProt Q92609)
Chain of UniProt Q92609 (Q92609 whole entry, looked up): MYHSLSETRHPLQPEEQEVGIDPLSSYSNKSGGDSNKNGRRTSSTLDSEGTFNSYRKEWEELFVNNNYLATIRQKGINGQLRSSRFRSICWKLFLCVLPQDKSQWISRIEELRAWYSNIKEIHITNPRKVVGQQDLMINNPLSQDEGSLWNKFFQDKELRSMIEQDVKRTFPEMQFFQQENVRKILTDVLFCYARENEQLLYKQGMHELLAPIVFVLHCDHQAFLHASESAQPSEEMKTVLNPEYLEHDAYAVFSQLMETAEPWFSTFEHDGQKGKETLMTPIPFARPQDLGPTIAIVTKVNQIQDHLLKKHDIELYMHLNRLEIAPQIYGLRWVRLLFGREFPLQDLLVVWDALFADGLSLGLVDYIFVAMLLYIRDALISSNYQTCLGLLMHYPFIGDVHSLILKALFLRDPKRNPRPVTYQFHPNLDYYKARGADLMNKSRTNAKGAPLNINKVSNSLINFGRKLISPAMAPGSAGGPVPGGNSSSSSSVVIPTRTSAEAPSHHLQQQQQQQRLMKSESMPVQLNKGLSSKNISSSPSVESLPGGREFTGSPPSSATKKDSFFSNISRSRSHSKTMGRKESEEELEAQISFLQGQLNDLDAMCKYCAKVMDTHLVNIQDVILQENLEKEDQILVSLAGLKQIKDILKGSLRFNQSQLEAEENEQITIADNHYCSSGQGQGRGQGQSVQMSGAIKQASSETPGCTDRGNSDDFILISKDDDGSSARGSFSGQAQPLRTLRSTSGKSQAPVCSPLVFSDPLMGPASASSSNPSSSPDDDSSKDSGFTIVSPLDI
inactive: [1] -0.046 | [2] 0.055 | [3] 0.066 | [4] 0.003 | [5] -0.034

SP1 (UniProt P08047)
inactive: [1] 0.002 | [2] -0.029 | [3] 0.016 | [4] 0.051 | [5] 0.02

TAOK3 (UniProt Q9H2K8)
inactive: [1] 0 | [2] 0.057 | [3] 0.002 | [4] -0.003 | [5] -0.024

SPCS2 (UniProt Q15005)
inactive: [1] -0.011 | [2] 0.043 | [3] -0.034 | [4] -0.061 | [5] -0.031

SSR3 isoform 2 (UniProt Q9UNL2)
inactive: [1] 0.016 | [2] -0.087 | [3] -0.107 | [4] -0.078 | [5] -0.168

TBP (UniProt P20226)
inactive: [1] 0.016 | [2] 0.314 | [3] -0.158 | [4] 0.144 | [5] 0.07

TMBIM6 isoform 2 (UniProt P55061)
inactive: [1] -0.037 | [2] -0.022 | [3] 0.041 | [4] -0.03 | [5] 0.041

SLC38A7 (UniProt Q9NVC3)
inactive: [1] 0.021 | [2] -0.031 | [3] -0.004 | [4] -0.035 | [5] 0.117

SMC5 (UniProt Q8IY18)
inactive: [1] 0.017 | [2] 0.045 | [3] -0.006 | [4] -0.028 | [5] -0.005

SLC25A4 (UniProt P12235)
inactive: [1] -0.001 | [2] -0.034 | [3] 0.062 | [4] -0.049 | [5] 0.05

TIMM44 (UniProt O43615)
Chain of UniProt O43615 (O43615 whole entry, looked up): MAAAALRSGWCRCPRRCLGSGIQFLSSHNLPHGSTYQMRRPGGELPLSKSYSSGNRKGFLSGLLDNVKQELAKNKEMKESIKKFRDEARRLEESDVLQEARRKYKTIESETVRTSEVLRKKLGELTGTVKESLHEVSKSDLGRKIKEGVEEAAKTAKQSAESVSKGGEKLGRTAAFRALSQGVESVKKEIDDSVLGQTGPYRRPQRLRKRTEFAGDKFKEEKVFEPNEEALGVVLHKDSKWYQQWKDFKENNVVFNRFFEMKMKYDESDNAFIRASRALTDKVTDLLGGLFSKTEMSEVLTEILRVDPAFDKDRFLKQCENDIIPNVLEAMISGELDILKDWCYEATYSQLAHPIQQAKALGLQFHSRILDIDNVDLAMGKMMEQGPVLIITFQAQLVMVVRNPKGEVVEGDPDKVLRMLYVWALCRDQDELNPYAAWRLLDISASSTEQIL
inactive: [1] -0.099 | [2] 0.043 | [3] 0.088 | [4] 0.008 | [5] -0.017

SYK (UniProt P43405)
inactive: [1] 0.21 | [2] -0.221 | [3] -0.041 | [4] 0.132 | [5] -0.105

SLC38A2 (UniProt Q96QD8)
inactive: [1] -0.006 | [2] 0.044 | [3] 0.024 | [4] -0.028 | [5] 0.035

SRSF3 (UniProt P84103)
Chain of UniProt P84103 (P84103 whole entry, looked up): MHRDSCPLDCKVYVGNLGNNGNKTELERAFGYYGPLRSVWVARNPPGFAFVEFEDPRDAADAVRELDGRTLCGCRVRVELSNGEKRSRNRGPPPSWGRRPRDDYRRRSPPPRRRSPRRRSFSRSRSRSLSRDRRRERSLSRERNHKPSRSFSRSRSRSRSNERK
inactive: [1] 0.099 | [2] -0.18 | [3] -0.159 | [4] 0.152 | [5] 0.055

TACC2 (UniProt O95359)
inactive: [1] -0.031 | [2] -0.03 | [3] 0.166 | [4] 0.011 | [5] 0.05

TGFBI (UniProt Q15582)
Chain of UniProt Q15582 (Q15582 whole entry, looked up): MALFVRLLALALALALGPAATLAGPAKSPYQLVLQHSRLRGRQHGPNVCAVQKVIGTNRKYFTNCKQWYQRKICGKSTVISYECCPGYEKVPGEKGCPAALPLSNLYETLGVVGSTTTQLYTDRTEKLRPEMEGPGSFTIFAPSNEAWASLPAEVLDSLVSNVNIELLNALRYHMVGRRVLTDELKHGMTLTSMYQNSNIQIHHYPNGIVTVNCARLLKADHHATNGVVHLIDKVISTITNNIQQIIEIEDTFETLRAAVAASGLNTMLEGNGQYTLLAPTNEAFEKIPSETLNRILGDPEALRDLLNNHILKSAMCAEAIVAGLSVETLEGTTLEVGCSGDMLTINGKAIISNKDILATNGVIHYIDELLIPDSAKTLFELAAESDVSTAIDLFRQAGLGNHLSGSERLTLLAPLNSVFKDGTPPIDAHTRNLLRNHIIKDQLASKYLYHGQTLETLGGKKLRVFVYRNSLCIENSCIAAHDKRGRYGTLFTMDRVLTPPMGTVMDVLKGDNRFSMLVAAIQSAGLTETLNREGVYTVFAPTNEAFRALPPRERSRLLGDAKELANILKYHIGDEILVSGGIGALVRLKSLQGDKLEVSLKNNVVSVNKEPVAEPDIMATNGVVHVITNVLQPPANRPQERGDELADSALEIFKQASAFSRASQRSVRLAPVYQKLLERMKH
inactive: [1] -0.115 | [2] -0.024 | [3] 0.019 | [4] -0.048 | [5] -0.08

SRP72 (UniProt O76094)
inactive: [1] -0.068 | [2] -0.016 | [3] 0.047 | [4] 0.097 | [5] -0.016

SNX2 (UniProt O60749)
inactive: [1] -0.015 | [2] 0.069 | [3] 0.066 | [4] -0.026 | [5] -0.079

SNX1 (UniProt Q13596)
inactive: [1] -0.019 | [2] 0.029 | [3] 0.038 | [4] -0.003 | [5] -0.07

SRI (UniProt P30626)
inactive: [1] -0.034 | [2] 0.111 | [3] 0.043 | [4] -0.093 | [5] -0.064

SMARCE1 (UniProt Q969G3)
inactive: [1] -0.156 | [2] -0.002 | [3] 0.338 | [4] 0.111 | [5] -0.051

SSBP4 (UniProt U3KPY3)
inactive: [3] 0

TAOK2 (UniProt Q9UL54)
inactive: [4] 0.026

THAP9 (UniProt Q9H5L6)
inactive: [1] 0.093 | [2] 0.167 | [5] -0.046

SLC46A1 (UniProt Q96NT5)
inactive: [2] -0.09 | [3] 0.075 | [4] 0.024 | [5] 0.256

TDP1 (UniProt Q9NUW8)
inactive: [2] 0.068 | [5] 0.054

TBC1D20 isoform 3 (UniProt Q96BZ9)
inactive: [1] 0.017 | [2] 0.069 | [3] -0.021
active: [5] -0.403

TCOF1 isoform 6 (UniProt Q13428)
inactive: [1] 0.209 | [2] 0.151 | [3] -0.251 | [4] 0.271 | [5] 0.029
